NPR1 antag = blocks ANP-stimulated signaling of human Npr1 receptor. P16066. HEK293 hNpr1 GloSensor cGMP, ANP-stimulated luminescence. Potency, µM (highest dose often 46.3 µM), without a hit: at the top dose activity change, negative = inhibition, hits mostly inhibitors. hit rate 1.6% among 76,000. AID 1347048; calls by dose curve; further: on the % scale 0 is the no-effect control and ±100 the full control effect; nearly all actives have a fitted effect of over 60% in size
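Compound pre-incubated 30 min at room temperature on GloSensor-loaded HEK293 cells stably carrying hNpr1 and the pGS-40F cGMP biosensor. Stimulation uses hNppA at 0.1 nM final; luminescence is taken at baseline and 20 min post-agonist.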
NIH3T3 tox = cytotoxic compounds in NIH 3T3 cells. hit rate 4.3% among 94,000. NIH 3T3 viability, CellTiter-Glo ATP luminescence, 48-72 h. AID 1345082. Potency, µM (highest dose often 96.7 µM), inactives show at the top dose activity change, negative = cytotoxicity, hits mostly inhibitors; further: on the % scale 0 is the no-effect control and ±100 the full control effect; nearly all actives have a fitted effect of over 55% in size
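Mouse fibroblast NIH 3T3 cells, 400 per well, received compound via pintool and were incubated for 48 or 72 hr prior to CellTiter-Glo ATP luminescence measurement.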
GPT2 inhibitor = inhibitors of human GPT2 alanine aminotransferase. Q8TD30. Recombinant GPT2, coupled pyruvate oxidase/HRP Amplex Red fluorescence. Potency, µM (series often up to 57.7 µM), for inactives: at the highest dose activity change, negative = inhibition, hits mostly inhibitors. hit rate 0.25% among 100,000. AID 1671188; further: on the % scale 0 is the no-effect control and ±100 the full control effect; nearly all actives have a fitted effect of over 60% in size
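Fluorescence read-out: pyruvate from GPT2 turnover coupled to pyruvate oxidase, HRP and Amplex Red (0.2mM ThPP, 0.2U/mL PO and HRP, 50uM Amplex final). Substrates 250uM a-KG, 2mM L-alanine; enzyme 10ng/uL; 30 min RT.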
Luciferase inh = inhibitors of firefly (Photinus pyralis) luciferase; purified P. pyralis luciferase, luminescence, biochemical; hit rate 2.5% among 76,000; P08659; Potency, µM (highest dose often 115 µM), usual class: inhibitors; further: on the % scale 0 is the no-effect control and ±100 the full control effect; nearly all actives have a fitted effect of over 65% in size
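Biochemical qHTS: compound (6-point titration) added to 10uM D-luciferin plus 10uM ATP in Tris acetate pH 7.5 buffer with Mg, Tween-20 and BSA, then purified enzyme at 10nM; light output imaged.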
HEK293 tox = HEK 293 cell cytotoxicity; AID 1345083; hit rate 6.6% among 94,000; Potency, µM (top dose mostly 115 µM), inactives show top-dose activity change, negative = cytotoxicity, actives largely listed as inhibitors; HEK 293 viability, ATP luminescence (CellTiter-Glo), 48-72 h; further: on the % scale 0 is the no-effect control and ±100 the full control effect; nearly all actives have a fitted effect of over 60% in size
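Cells seeded first (HEK 293, 250 cells/well), then compound added by pintool. Incubation ran 48 or 72 hr at 37 degree Celsius. CellTiter-Glo was added and luminescence imaged after 10 min at room temperature.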
NPR1 antag cnf = hNpr1 antagonism, confirmation assay; hit rate 76% among 1,400; HEK293 hNpr1 cGMP GloSensor luminescence, ANP-stimulated; shares compounds with NPR1 antag; Potency, µM (highest dose often 57.6 µM), for the others: top-dose activity change, negative = inhibition, most hits filed as inhibitors; calls by dose curve; further: nearly all actives have a fitted effect of over 70% in size
Npr2 selectivity = selectivity test of Npr1 antagonists against human Npr2 | shares compounds with NPR1 antag | HEK293 hNpr2 GloSensor cGMP luminescence, CNP-stimulated | Potency, µM (highest dose often 57.6 µM), for the others: top-dose activity change, negative = inhibition, actives largely listed as inhibitors | hit rate 67% among 1,400 | AID 1347046; calls by dose curve; further: nearly all actives have a fitted effect of over 70% in size
FLuc inh counter = FLuc enzyme inhibition, Npr1 counter-screen; hit rate 0.7% among 1,400; shares compounds with NPR1 antag; purified FLuc enzyme, luminescence, Km substrate; AID 1347047; Potency, µM (doses to about 57.6 µM), for the others: top-dose activity change, negative = inhibition, usual class: inhibitors; further: 0% is about no effect
GloSensor ctrl = reduces cGMP signal in GloSensor control cells; shares compounds with NPR1 antag; HEK293 GloSensor cGMP, SNP-stimulated, luminescence; Potency, µM (doses to about 57.6 µM), inactives show at the top dose activity change, negative = inhibition, most hits filed as inhibitors; hit rate 69% among 1,400; calls by dose curve; further: on the % scale 0 is the no-effect control and ±100 the full control effect; nearly all actives have a fitted effect of over 70% in size
* = called active by the depositor; i = inactive; ? = inconclusive; / = no result shown; [ ] = dose if it differs, or a comment. A selection: hits, their analogues and other compounds. The true share with any hit is near 10%. Unless noted, the call rests on the fitted dose curve; in most records, active means well fitted curve in the direction sought with a large enough effect; inconclusive means small, poorly fitted or top-dose-only effect, or another doubt; inactive means no such curve, though single readings can be large; an effect the other way counts as inactive or inconclusive. Potency means the concentration at half of the fitted maximal effect.

SMILES | NPR1 antag | NIH3T3 tox | GPT2 inhibitor | Luciferase inh | HEK293 tox | NPR1 antag cnf | Npr2 selectivity | FLuc inh counter | GloSensor ctrl
O=C(c1ccc(F)cc1Cl)N1CCC(Cc2nc(-c3ccccc3)no2)CC1 | 5.62µM* | ? | -26.2% | i | ? | 5.44µM* | 5.44µM* | -1.0% | 4.32µM*
O=C1Cc2c(-c3ccccc3Oc3ccccc3)n[nH]c2CN1Cc1ccccc1F | -18.3%[70.6 µM] | ? | -20.1%[88.5 µM] | i | ? | / | / | / | /
COc1ccccc1N1CCCc2ncc(C(=O)N3CCCC[C@@H]3Cc3ccccc3)cc21 | -16.8% | ? | i | i | ? | / | / | / | /
O=C(c1ccc(F)cc1Cl)N1CCC(Cc2nc(-c3ccc(F)cc3)no2)CC1 | 3.16µM* | ? | i | i | 31.6µM* | 3.06µM* | 3.06µM* | 4.4% | 3.06µM*
CCn1cc(C(=O)N2CCn3nc(C(=O)Nc4ccccc4)cc3C2)c(C)n1 | -1.0% | -20.7% | -3.4% | i | ? | / | / | / | /
CC(Oc1ccccc1)C(=O)N1CC(Oc2ccc(-c3nc(-c4ccccc4)no3)cc2)C1 (centres undefined) | / | ? | i | / | ? | / | / | / | /
COC(=O)CNC(=O)c1nc(-c2ccccc2)c2ccccn12 | -8.2%[70.6 µM] | ? | i | i | ? | / | / | / | /
O=C1c2c(nc(CNCc3cccc(Cl)c3)n2Cc2ccccc2)NCCN1CCOc1ccccc1 | -28.8% | ? | 1.0% | i | ? | ? | ? | 1.9% | ?
O=S(=O)(c1cccc(F)c1)N1CCC2(CC1)CC(Cc1nc(C3CC3)no1)CCO2 (centres undefined) | 11.2µM* | ? | 3.3% | i | 44.7µM* | 24.3µM* | 24.3µM* | 3.3% | 21.7µM*
Cc1cc2c(N3CCC(NCc4noc(C5CCC5)n4)CC3)ncnc2s1 | 2µM* | ? | -1.3% | i | ? | 1.53µM* | 3.06µM* | 2.2% | 1.72µM*
CCN(Cc1noc(C2CCC2)n1)C(=O)C(C)Oc1ccc2ccccc2c1 (centres undefined) | 11.2µM* | -27.0% | -7.8% | i | 35.5µM* | 19.3µM* | 21.7µM* | -1.0% | 13.7µM*
Cc1ncsc1C(=O)N1CCNc2cnc(Nc3cccc(F)c3)nc2C1 | 14.1µM* | ? | i | i | ? | 12.5µM* | 17.7µM* | -1.3%[86.2 µM] | 11.1µM*
Cn1ncc2c(C(=O)NCc3cccc(Cl)c3)cc(-c3ccc(Cl)cc3)nc21 | / | -15.8% | i | / | -13.1% | / | / | / | /
Cc1noc(C)c1CN1CCCC(COc2ccccc2C(=O)N2CCOCC2)C1 (centres undefined) | -10.5% | -4.1% | i | i | -0.6% | / | / | / | /
Nc1ncnc2c1ncn2[C@@H]1O[C@H](CO)[C@@H](O)[C@H]1O | / | / | -2.4% | / | / | / | / | / | /
COc1ccc(CN2CC3(CCN(C(=O)Nc4cccc(C(F)(F)F)c4)CC3)C2=O)cc1 | 15.8µM* | ? | -20.9% | i | ? | ? | ? | 0.1% | ?
Cc1ccc(C(=O)NCCc2ncc(C)n2C2CCCC2)cn1 | -3.2% | -0.4% | i | i | i | / | / | / | /
